Shown are actives, neighbours in structure and some others; about 2.8% of the full set was active somewhere.
IP6K1 inhibitor: IP6K1 kinase inhibition | hit rate 0.81% among 140,000 | activity change, % (series mostly up to about 58 µM) | AID 1645851 | IP6K1 kinase, ADP-Glo luminescence, 2 h; stronger effect = lower value; in the data active means activity change below about -25%; further: on the % scale 0 is the no-effect control and ±100 the full control effect
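ADP-Glo luminescence measures ADP made by human IP6K1 during a 2 h RT reaction with ATP/IP6 (mix at 1.3 mM/130 uM); top library doses 57.5 and 19.1 uM final.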
SNCA expr inhib: SNCA gene expression inhibition | AID 1671194 | Potency, µM (top dose mostly 57.2 µM), without a hit: at the top dose activity change, negative = inhibition, usual class: inhibitors | HEK-293 SNCA-luciferase knock-in, luminescence, 24 h | hit rate 0.17% among 140,000;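 further: potency means the concentration at half of the fitted maximal effect; plate controls were DMSO cells for no effect and cell-free wells for full effect; nearly all actives have a fitted effect of over 45% in size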
HEK293 viab: counter-screen for SNCA expression inhibitors: cell viability; HEK-293-SNCA-luc viability, GF-AFC fluorescence, 24 h; Potency, µM (top dose mostly 57.1 µM), inactives show top-dose activity change, negative = cytotoxicity, usual class: cytotoxic; hit rate 0.12% among 150,000; AID 1671193;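 further: potency means the concentration at half of the fitted maximal effect; 0% = DMSO-treated cells and -100% = medium-only wells without cells; nearly all actives have a fitted effect of over 30% in size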
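HEK-293-SNCA-luc cells (1500/well) plated 24 h, then exposed 24 h to a dilution series; GF-AFC added 30 min at 37C, fluorescence 405/540 nm; normalised to medium-only and DMSO wells, Hill fit.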
KDM5B inhibitor: blocks human KDM5B histone demethylase activity | Q9UGL1 | KDM5B demethylase, FDH-coupled NADH fluorescence (FDH is formaldehyde dehydrogenase) | Potency, µM (doses to about 57.7 µM), hits mostly inhibitors | hit rate 2.6% among 220,000; further: potency means the concentration at half of the fitted maximal effect; 0% is about no effect; nearly all actives have a fitted effect of over 70% in size
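Here, H3K4me3 peptide (12.5 µM in substrate mix) is demethylated by KDM5BΔAP, 200 nM final, after 10 min compound exposure. Formaldehyde product is coupled through FDH (0.25 U/mL in mix) to NADH fluorescence; 30-min ΔRFU feeds dose-response curves.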
Active calls of the source: *; i = inactive; ? = inconclusive; / = not tested or not shown; [ ] = another dose, or the depositor's remark. Unless noted, the call rests on the fitted dose curve; in most records, active means well fitted curve in the direction sought with a large enough effect; inconclusive means small, poorly fitted or top-dose-only effect, or another doubt; inactive means no such curve, though single readings can be large; an effect the other way counts as inactive or inconclusive.

SMILES	IP6K1 inhibitor	SNCA expr inhib	HEK293 viab	KDM5B inhibitor
CC(=O)c1cccc(NC(=O)Nc2cccc(-c3nnc(Cc4ccc5c(c4)OCO5)o3)c2)c1	/	/	/	i
CC(Oc1ccccc1)C(=O)N1CC(Oc2ccccc2-c2nc(-c3ccccc3)no2)C1 (configuration not stated)	6	-16%	-22%	/
CCOc1ccccc1CN(CCc1ccc2c(c1)OCO2)Cc1cccc(OC)c1OC	-1	?	-27%	?
COCCNc1ccc(-c2noc([C@@H]3CCCN3C3CCOCC3)n2)cn1	13	2%[87.6 µM]	-7%[87.6 µM]	?
O=c1cc(-c2ccccn2)oc2c(NCc3ccccc3)nccc12	-20	-11%[87.6 µM]	-3%[87.6 µM]	40µM*
O=C(c1cc(F)cc(F)c1)N1CCC(Oc2ncccc2C(=O)N2CCCCC2)C1 (configuration not stated)	0	-22%	-4%	i
CCCS(=O)(=O)N1CCc2n[nH]c(=O)n2CC1	-6	?	6%	i
O=C(NCc1ccco1)c1ccc2c(c1)n(Cc1ccc(F)cc1)c(=O)c1ccnn12	35	?	?	28µM*
CC1CCN(C(=O)c2ccc(-c3ccc(N4CCSCC4)nc3)cc2)CC1	1	?	?	28µM*
Cc1ccccc1-c1cnc2[nH]cc(CC(=O)Nc3ccccc3)c2c1	8	?	?	35µM*
CC1CCCC[C@H]2C(=O)C=C[C@H](O)[C@@H]2CC(=O)O1 (some centres not stated)	-2	/	9.5µM*	/
COCCNC(=O)C(NC(=O)c1cccc(OC)c1)C1CCN(C(=O)COC)CC1 (configuration not stated)	5	12%	0%	i
COc1ccnc(-c2nnc3ccc(N4C[C@@H](C)O[C@@H](C)C4)nn23)c1	-13	-12%[87.6 µM]	-14%[87.6 µM]	i
Cn1ncc(N2CCC(CNC(=O)c3cccc4ncccc34)C2)cc1=O (configuration not stated)	2	3%	0%	i
C/C=C/c1ccc(OCC(O)CNCc2ccc(OC)cc2)c(OC)c1 (configuration not stated)	/	/	/	i
CN(C)c1ccc(-c2nc(-c3nnn4c3COC(c3ccccc3Cl)C4)no2)cc1 (configuration not stated)	27	9%	7%	25µM*
CCc1ccc(N2CC(c3noc(-c4cnccn4)n3)CC2=O)cc1 (configuration not stated)	29	3%	4%	i
COc1ccc(CN2CCN3C(=O)N(Cc4ccc(C)cc4)C[C@H]3C2)cc1	-2	-28%[87.6 µM]	-3%[87.6 µM]	i
CN(C)CCN(C)C(=O)c1ccc(-c2ncc3cnc(-c4ccccc4)cn23)cc1	-12	-6%[87.6 µM]	5%[87.6 µM]	32µM*
Cn1ncc2c(N)nc(NC3CC(c4cc(=O)[nH]c(C5CC5)n4)C3)nc21 (configuration not stated)	8	-4%	-2%	20µM*
O=C(Nc1ccc(-c2nnc3n2CCCC3)cc1)c1cc(-c2ccccc2)n[nH]1	-4	33%	7%	32µM*
O=C(NCc1nnc2ccc(-c3ccccc3)nn12)c1cccc(Br)c1	15	-22%	-26%	22µM*
COc1ccccc1-c1ccnc(N[C@H]2CO[C@H]3[C@@H]2OC[C@@H]3NC(=O)COc2ccccc2)n1	-4	20%	6%	22µM*
O=c1cc(-c2ccncc2)oc2c(-c3ccc(CO)cc3)nccc12	-8	-23%[87.6 µM]	3%[87.6 µM]	35µM*
Cc1ccc(C(=O)N2CCCN(c3ccc4nnc(C5CC5)n4n3)CC2)cc1	21	/	/	/
SMILES	IP6K1 inhibitor	SNCA expr inhib	HEK293 viab	KDM5B inhibitor
COc1ccccc1OC(C)C(=O)N1CCN(CCc2ccccn2)CC1 (configuration not stated)	-11	20µM*	-3%	i
COc1ccc(NC(=O)c2cc3c(N4CCSCC4)nc(C)cn3n2)cc1	-7	9%	-7%	14µM*
CN(C)c1ccc(-c2ccnc(N[C@H]3CO[C@H]4[C@@H]3OC[C@H]4OC(=O)NC3CCCCC3)n2)cc1	-5	4%	-2%	32µM*
O=C(C1CCCCC1)N1CC[C@](O)(c2ccccc2)[C@H](N2CCCC2)C1	22	15%	-27%	8.9µM*
CCN(Cc1ccccc1)C(=O)CCC1CCN(S(=O)(=O)c2ccccc2)CC1	15	-29%	3%	25µM*
Cc1nc2c(C(=O)O)cnn2c(C)c1Cc1ccccc1	8	16%	-8%	?
Cc1nnn2c(C(=O)Nc3ccc(Cl)nc3)cccc12	9	6%[87.6 µM]	7%[87.6 µM]	?
O=C(NCc1nnc2cc(-c3nc(C4CC4)no3)ccn12)c1ccccc1	12	-24%	6%	i
Cc1ccc(NC(=O)c2ccc(Cn3ccn4nc5c(c4c3=O)CCCC5)cc2)cc1C	36	57%	-8%	25µM*
C[S+](=O)([O-])CCn1ncc2cc(OCC3CCN(c4ncccn4)CC3)ccc21	5	?	-1%[87.6 µM]	35µM*
C[S+](=O)([O-])N1CCC(Cn2ccc3c(N4CCOCC4)nc(-c4cccnc4)cc32)CC1	17	-7%	1%	?
Cc1ccc(N2CCN(C(=O)c3noc(-c4ccc5c(c4)OCO5)n3)CC2)c(C)c1	-11	10%	4%	?
Cc1ccccc1-c1nccc2c(=O)cc(-c3cccnc3)oc12	-23	-13%[87.6 µM]	-18%[87.6 µM]	40µM*
Cc1cc2oc(C(=O)Nc3ccccc3C(F)(F)F)cc(=O)c2cc1C	/	/	/	i
Cc1noc(-c2ccc3c(c2)OCO3)c1C(=O)NCCC(c1ccccc1)c1ccccc1	14	-8%	18%	20µM*
COc1ccc(C(=O)N2CCC(c3noc(-c4cccnc4)n3)C2)cn1 (configuration not stated)	-5	-19%	-11%	i
CCC(Oc1ccccc1)C(=O)Nc1sc(C(=O)OC)c(C)c1C(=O)OC (configuration not stated)	/	/	/	i
CN(C)CCNC(=O)C(C)(C)Oc1nn(CC2CCOCC2)c2ccccc12	0	5%[87.6 µM]	8%[87.6 µM]	32µM*
Cc1cc(C)c(NC(=O)Cn2c(=O)n(Cc3ccc(C(=O)NCc4ccco4)cc3)c(=O)c3sccc32)c(C)c1	10	25µM*	?	i
COc1ccc(-c2ccc3nnc(CNC(=O)c4ccc(C)c(C)c4)n3n2)cc1	15	-10%	4%	25µM*
COc1cccc(Nc2ncc(-c3c(C)noc3C)c3c2OCC3)c1	-9	43%[87.6 µM]	-2%[87.6 µM]	35µM*
O=C(N[C@H]1CC[C@H](Nc2nccc(-c3cccnc3)n2)C1)c1ccc(O)cc1	-18	7%	-2%	20µM*
COc1ccccc1-c1nc(C(=O)N2CCOCC2)n2ccccc12	-11	2%	1%	89µM*
